Experimental data: PubChem BioAssay (NCI)
Compounds without any hit were thinned out: in the full panel of roughly 83,000, 20% have a hit.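 The endpoint reported here, percent growth, reads 100 for growth as untreated, 0 for no net growth and -100 for all cells dead.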 Calls of active or inactive are those of the source. Rule for the calls: active = growth percent below 10; inactive = the rest.

These molecules were tested on NCI-H322M lung (assay: NCI-60 one-dose screen, 48 h (100 = growth as untreated, 0 = no growth, -100 = all killed)). Settings: 10 µM.
In the case of `CN(C)CCOc1nc2ccccc2c2c1-c1ccc(Cl)cc1C2=O`, the growth is reported as -34% (active).
In the case of `CCOC(=O)C(CSC(c1ccccc1)(c1ccccc1)c1ccccc1)NC(=O)C(CSC(c1ccccc1)(c1ccccc1)c1ccccc1)NC(c1ccccc1)(c1ccccc1)c1ccccc1` (centres undefined), the growth is reported as 101% (inactive).
With `O=C1OCC2=C1C(c1cccc(Cl)c1)c1cc3c(cc1N2CCO)CCC3` (centres undefined) the growth was 33% (inactive).
In the case of `O=C(Nc1ccc(Cl)cc1)N1NC(c2ccc(Cl)cc2)C=C1c1ccccc1` (centres undefined), the growth is reported as 90.8% (inactive).
With `S=c1[nH]ccn1-c1c(Cl)cccc1Cl` the growth was 102% (inactive).
With `Cc1ccc(NC(=O)CSc2nc3ccccc3c(=O)n2CCc2ccccc2)c(C(=O)O)c1` the growth was 90.9% (inactive).
With `O=S(=O)(NCCCNc1nccc(-c2c(-c3ccc(F)cc3)nc3sccn23)n1)c1ccc(F)cc1` the growth was 43.2% (inactive).
With `CCn1cc(C(=O)O)c(=O)c2cnc(N3CCCC3)nc21` the growth was 97.3% (inactive).
For `O=c1c2ccccc2nc(SCCN2CCCCC2)n1CCc1ccccc1`, the growth was 97.6% (inactive).
In the case of `COc1cc2cc3c(nc2cc1OC)CCN3Cc1ccc(NC(=O)c2ccc(Cl)c(C(F)(F)F)c2)cc1`, the growth is reported as 84.9% (inactive).
For `CN(C)C(=S)N/N=C\C=N/NC(=S)N(C)C`, the growth was 48.9% (inactive).
`COc1cc(Cl)cc(-c2nn(-c3cccc(NC(=O)c4ccc(Cl)c(Cl)c4)c3)cc2-c2ccncc2)c1` was tested, and the growth was 84.5% (inactive).
With `CCCCCCCCCCCCCCCC(=O)OC1[C@@H](OC(=O)CCCCCCCCCCCCCCC)[C@@H](C(=O)N[C@@H](CCCCN)C(=O)OC)O[C@H]1n1cnc2c(=O)[nH]c(NC(=O)C(C)C)nc21` (some centres undefined) the growth was 89.6% (inactive).
For `CSc1nn(-c2ccccc2)c2ncnc(Oc3ccccc3)c12`, the growth was 88.6% (inactive).
With `COc1ccc(/C=C/C(=O)Nc2ccc(-c3nc4ccc(OC)cc4s3)cc2)cc1` the growth was 112% (inactive).
For `O=C(/C=C/c1cc2ccccc2[nH]c1=O)c1ccc2c(c1)OCO2`, the growth was 92% (inactive).
With `COc1ccc(N2C(=O)C3c4[nH]c5ccc(OCc6ccccc6)cc5c4C4CCC(C(C)C)CC4C3C2=O)cc1` (centres undefined) the growth was 102% (inactive).
In the case of `COc1cc(C(=C2O[C@@H]([C@H]3COC(C)(C)O3)[C@H]3OC(C)(C)O[C@@H]23)c2cc(OC)c(OC)c(OC)c2)cc(OC)c1OC`, the growth is reported as 103% (inactive).
In the case of `COc1ccccc1/C=C/C(=O)c1ccccc1`, the growth is reported as 91.9% (inactive).
For `COc1ccc(C2=Nc3c(C)nn(-c4ccccc4)c3NC(c3ccc(Oc4ccnc5cc(Cl)ccc45)c(OC)c3)C2)cc1` (centres undefined), the growth was 95.1% (inactive).
`NC(=O)SCC(=O)Nc1ccc(S(N)(=O)=O)cc1` was tested, and the growth was 121% (inactive).
`c1ccc([I+]c2ccccc2)cc1` was tested, and the growth was 72.8% (inactive).
`CCN1CCCC1CNC(=O)c1ncc(-c2ccc(C(F)(F)F)cc2)c(NC2CCCCCC2)n1` (centres undefined) was tested, and the growth was 84.7% (inactive).
For `Cc1ccc(N=Nc2c(N)nc(N)[nH]c2=O)cc1C`, the growth was 83.1% (inactive).
`COc1ccc(/C=C2/CN(C(=O)c3ccc(C)cc3)C/C(=C\c3ccc(OC)cc3)C2=O)cc1` was tested, and the growth was 90.2% (inactive).
In the case of `COc1cc(-c2cc(/C=C3\C(=O)Nc4cc(Cl)ccc43)[nH]n2)cc(OC)c1OC`, the growth is reported as 47.5% (inactive).
In the case of `O=C(Nc1cccc(-n2cc(-c3ccncc3)c(-c3ccc(O)c(Cl)c3)n2)c1)c1ccc(N2CCOCC2)c(C(F)(F)F)c1`, the growth is reported as 44.5% (inactive).
In the case of `COc1ccccc1CNCCCN1C(=O)c2ccc3c4c(ccc(c24)C1=O)C(=O)N(CCCN)C3=O`, the growth is reported as -30.7% (active).
With `N=c1c2c(-c3ccccc3)c(-c3ccccc3)n(Cc3ccccc3)c2ncn1CCCO` the growth was 34.4% (inactive).
In the case of `CCCC(F)C(=O)O` (centres undefined), the growth is reported as 90.9% (inactive).
`O=C(N/N=C\c1cc(Cl)ccc1[N+](=O)[O-])c1ccco1` was tested, and the growth was 126% (inactive).
For `COC(=O)c1ccc(=O)oc1`, the growth was 106% (inactive).
For `Oc1[nH]c2ccc(Cl)cc2c1/C=c1/ccc2c(c1)N=C(c1cc(F)cc(F)c1)N=2`, the growth was 93.2% (inactive).
With `CN(Cc1ccccc1)Cc1ccc([N+](=O)[O-])cc1I` the growth was 92.9% (inactive).
With `O=C(CCCCC(=O)Nc1ccc2c(c1)/C(=C/c1ccc[nH]1)C(=O)N2)NO` the growth was 64.1% (inactive).
With `O=C1/C(=C/c2ccc(Cl)cc2)SC(=Nc2ccc(Cl)cc2)N1Cc1nc2ccccc2[nH]1` the growth was 95.4% (inactive).
`O=C(C[P+](c1ccccc1)(c1ccccc1)c1ccccc1)C[P+](c1ccccc1)(c1ccccc1)c1ccccc1` was tested, and the growth was -59.3% (active).
`N=C(N)c1ccc(-c2ccc(-c3ccccc3)o2)nc1` was tested, and the growth was 91.7% (inactive).
`COc1cc(/C=C2\CCCC3=C2N=C2SC=NN2C3c2cc(OC)c(OC)c(OC)c2)cc(OC)c1OC` (centres undefined) was tested, and the growth was 28.4% (inactive).
